This is a sample that favours compounds with a hit; in the whole collection about 3.3% have one here.
PfGluPho inh = PfG6PD (Plasmodium falciparum) enzyme inhibition | 0.78% of 350,000 active | PfGluPho enzyme, NADPH resazurin-diaphorase fluorescence | inhibition, % at 20 µM;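 active means inhibition reaching at least a set limit at 20 µM in the primary screen, cut at about 59% in these data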
UHRF1 binding = blocks human UHRF1 binding to methylated DNA; Q96T88; UHRF1 binding to methylated oligo, TR-FRET; inhibition, % at 4.4 µM; 0.75% of 370,000 active; in the data active means inhibition above about 21%;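 further: UHRF1 SRA domain binding a hemimethylated CpG hairpin DNA probe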
Target sequence (Q96T88 whole entry, looked up, the tested form may be a part): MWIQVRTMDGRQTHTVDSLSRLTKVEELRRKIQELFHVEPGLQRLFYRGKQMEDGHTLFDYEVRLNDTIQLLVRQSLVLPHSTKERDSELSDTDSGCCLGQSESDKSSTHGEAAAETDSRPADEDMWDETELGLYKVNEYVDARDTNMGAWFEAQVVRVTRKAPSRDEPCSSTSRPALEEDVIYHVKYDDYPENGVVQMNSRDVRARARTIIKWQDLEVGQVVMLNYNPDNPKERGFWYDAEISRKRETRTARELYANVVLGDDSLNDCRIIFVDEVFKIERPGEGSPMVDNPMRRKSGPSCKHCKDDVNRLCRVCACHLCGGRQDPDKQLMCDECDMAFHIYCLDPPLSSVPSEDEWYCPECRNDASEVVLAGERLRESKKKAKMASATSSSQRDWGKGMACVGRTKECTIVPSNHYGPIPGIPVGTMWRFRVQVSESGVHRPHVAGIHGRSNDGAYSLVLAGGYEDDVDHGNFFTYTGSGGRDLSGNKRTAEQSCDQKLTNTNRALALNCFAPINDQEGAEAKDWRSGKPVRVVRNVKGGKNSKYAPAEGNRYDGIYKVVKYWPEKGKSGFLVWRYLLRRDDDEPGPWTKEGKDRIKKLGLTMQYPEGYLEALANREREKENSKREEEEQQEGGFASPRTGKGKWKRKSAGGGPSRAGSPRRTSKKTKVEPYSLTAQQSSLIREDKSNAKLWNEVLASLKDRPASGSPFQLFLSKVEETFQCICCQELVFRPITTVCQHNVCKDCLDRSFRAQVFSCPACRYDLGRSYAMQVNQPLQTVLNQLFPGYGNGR
MBD2 inh = MBD2-methylated oligo binding inhibition | Q9UBB5 | TR-FRET, MBD2 binding to methylated oligonucleotide | inhibition, % at 4.4 µM | 0.31% of 370,000 active | AID 686964; in the data active means inhibition above about 13%
PRMT1 FP inh = blocks human protein arginine methyltransferase 1; Q99873; recombinant PRMT1, activity-based probe fluorescence polarization; inhibition, % at 2.79 µM; 1.3% of 370,000 active;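 active means inhibition above about 21% made by adding two undisclosed values, limit read from the data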
M18AAP inhibitor = PfM18AAP enzyme inhibition | recombinant PfM18AAP, H-Glu-NHMec fluorogenic cleavage | inhibition, % at 7.35 µM | 1.2% of 290,000 active | AID 1822;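 active means inhibition above the campaign mean inhibition over all tested compounds plus 3 SD, cut at about 28% in these data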
Numbers stand for hits; - = inactive; . = not tested or not shown.

SMILES | PfGluPho inh | UHRF1 binding | MBD2 inh | PRMT1 FP inh | M18AAP inhibitor
COC(=O)c1ccc(=O)n(CC(=O)c2ccc(Cl)cc2)c1 | - | 27 | - | - | -
Cc1ccc(NC(=O)CN2C(=O)N/C(=C/c3cccn3-c3ccc(C(=O)O)cc3)C2=O)cc1 | - | 101.9 | 71.7 | 30.1 | -
CN(C)c1ccc(C(=O)OCc2ccccc2)cc1 | - | - | - | - | -
O=C1CN(C(=O)COC(=O)c2ccc(C(F)(F)F)cc2)c2ccccc2N1 | - | - | - | - | .
CCNc1nc(=S)nc(NC(C)C)[nH]1 | - | - | - | - | 30
NS(=O)(=O)c1ccc(CCNC(=O)C2CCCO2)cc1 (stereo not drawn) | - | - | - | - | -
COc1ccc(NCc2nnc(SCC(=O)Nc3cc(C)cc(C)c3)o2)cc1 | - | - | - | 23.7 | -
Cc1ccc(S(=O)(=O)Nc2ccccc2NS(=O)(=O)c2ccc(C)cc2)cc1 | . | - | - | - | .
CN(C)c1ccc(-c2nc3cnccn3c2Nc2ccc3c(c2)OCCO3)cc1 | - | - | - | - | -
Cn1nccc1C(=O)N/N=C/c1c(O)ccc2ccccc12 | - | - | - | - | 28
COc1cc(-n2nnnc2SC)c(OC)cc1Cl | - | - | - | - | -
COC(=O)c1ccc(-c2ccc(/C=N/NC(=O)Cc3nnc(N)s3)o2)cc1 | - | 32 | - | - | -
Cc1ccc2[nH]c3c(c2c1)CN(C(=O)CN1CCN(C(=O)c2ccco2)CC1)CC3 | . | - | - | 21 | -
CC1CCCCC12NC(=O)N(CC(=O)Nc1ccc(N3CCCCC3)cc1)C2=O (stereo not drawn) | - | - | - | - | .
CCCN(CC1CC1)C(=O)c1oc(=O)c2ccccc2c1-c1ccc(C)cc1 | . | - | - | - | .
Cc1ccc(C)c(N)c1 | - | - | - | - | .
O=C1c2cccc3cccc(c23)C(=O)C1(O)O | - | - | - | 54 | .
C=CCn1c(O)c(CN2CCCCC2)c(C)c(C#N)c1=O | - | - | - | 22.3 | -
Cc1ccc(S(=O)(=O)Nc2cncnc2NS(=O)(=O)c2ccc(C)cc2)cc1 | - | 42 | - | - | .
CCOc1ccccc1OCC(=O)Nc1ccc(S(=O)(=O)N(C)C)cc1 | - | 47 | - | - | -
FC(F)c1nc2ccccc2[nH]1 | - | - | - | - | -
CC(=O)NC(c1ccc(Cl)cc1)c1ccc2cccnc2c1O (stereo not drawn) | - | - | - | - | .
S=c1[nH]nc(-c2ccccc2Br)n1Cc1ccccc1 | - | - | - | - | 31
CCCN1CNC(=S)N(Cc2ccccc2)C1 | - | - | - | - | -
C=CCN1C/C(=C/c2ccccc2)N2C(=O)CC(c3ccccc3)N=C12 (stereo not drawn) | . | - | - | - | .
SMILES | PfGluPho inh | UHRF1 binding | MBD2 inh | PRMT1 FP inh | M18AAP inhibitor
CCc1cc(C(=O)Cc2nc3ccccc3s2)c(O)cc1OCC(=O)O | - | - | - | - | -
COc1cc2c(cc1OC)C(C1C(=O)CCCC1=O)N(C(=O)CCl)CC2 (stereo not drawn) | - | - | - | - | -
CCOc1ccccc1NC(=O)COC(=O)C1CC(=O)N(c2c(C)cccc2C)C1 (stereo not drawn) | - | - | - | - | -
CCc1cc(SC#N)ccc1N | - | - | - | 24 | -
O=C(/C=C/c1cccs1)Nc1nc(-c2ccccc2)cs1 | - | - | - | - | -
COc1ccccc1/C=c1\sc2nc(-c3ccco3)nn2c1=O | - | . | . | . | -
CC(OC(=O)c1nn(C)c(=O)c2ccccc12)C(=O)NC1CCCCC1C (stereo not drawn) | - | 26 | - | - | .
CCOc1ccc(NC(=O)C2=NN(c3ccccc3)C(=O)CC2)cc1S(=O)(=O)N1CCCCC1 | - | - | - | - | .
CCOC(=O)C1=C(COC(=O)/C=C/c2ccc(C)o2)NC(=O)NC1C (stereo not drawn) | - | - | - | 23.1 | .
CCCCNC(=O)C1c2ccccc2OCC(=O)N1C1CC1 (stereo not drawn) | . | 21.1 | - | - | .
COc1ccc(-n2c(COc3cccc4ccccc34)nnc2SCC#N)cc1 | - | - | - | - | 29
Cn1c(/N=C/c2c(O)ccc3ccccc23)nc2ccccc21 | 76 | - | - | - | -
CCOc1ccc(-c2cc(CCCC(=O)NCc3ccc(C)cc3)no2)cc1 | - | 29.1 | - | - | -
Cc1cc(C)n2nc(C(=O)OCC(=O)Nc3ccc(F)cc3F)nc2n1 | - | - | - | - | .
CCOC(=O)c1ccc(N/C=C\C(=O)c2cccc(OC)c2)cc1 | - | - | - | - | -
CCCc1nc2c3ccccc3ccn2c1Cc1cccc(Cl)c1 | . | 24.4 | - | - | .
CN1C(=O)S/C(=C/c2cccnc2)C1=O | - | - | - | - | -
O=C(O)c1cccc(Cn2c(Cl)c(/C=N/NC(=O)c3ccc(O)cc3)sc2=O)c1 | - | - | - | - | -
O=C(O)c1ccc(-c2ccc(/C=C3\NC(=O)N(Cc4ccc(Cl)cc4)C3=O)o2)cc1Cl | - | 77 | 22 | 43 | -
CN(CCC#N)c1ccc(C=C(C#N)c2ccc(Br)cc2)cc1 | - | - | - | - | .
O=C1CC(=O)Nc2cc(S(=O)(=O)NCc3cccs3)ccc2N1 | - | 24 | - | - | -
O=C(CSc1n[nH]c(Cc2ccccc2)n1)Nc1ccccc1Br | - | - | - | 24 | -
O=C(NC(=S)N1CCN(c2ccc(O)cc2)CC1)c1cccs1 | - | - | - | - | 31
COc1ccc(OC)c(NC(=O)C2(C)CCN2C(=O)CC2CC2)c1 (stereo not drawn) | . | 28.2 | - | - | .
CC(C)CC1Nc2ccc(C(=O)NCCCN3CCOCC3)cc2NC1=O (stereo not drawn) | - | - | - | - | -
SMILES | PfGluPho inh | UHRF1 binding | MBD2 inh | PRMT1 FP inh | M18AAP inhibitor
COc1ccc(CCNC(=O)c2ccc3c(c2)ncn3C2CCCCC2)cc1 | . | - | - | - | .
CC(C)CNC(=O)COC(=O)c1c2c(nc3ccccc13)/C(=C\c1cccs1)CC2 | - | - | - | - | .
O=C(c1sc2cccc(F)c2c1Cl)N1CCN(c2ncccn2)CC1 | - | 26 | - | - | -
C[C@@H]1CCCN1c1ccc2c(c1)O[C@@H]1CCN(C1)S2(=O)=O | . | - | - | - | .
COc1cccc2c(=O)n(CC(=O)N3CCC(C)CC3)ccc12 | - | 93 | - | - | -
COc1ccc(NC2=C(C(C)=O)C(c3ccccc3)C(C(C)=O)C(C)(O)C2)cc1 (stereo not drawn) | - | 61.3 | - | - | -

Screening results from PubChem BioAssay.
